These results are taken from PubChem BioAssay AID686978 (National Center for Advancing Translational Sciences (NCATS), 2013).

About 64,000 (15%) of roughly 420,000 compounds were called active. Not shown: some 27% with an inconclusive outcome. The call rests on the fitted dose curve; in most records, active means well fitted inhibition curve with a large enough effect; inconclusive means small, poorly fitted or top-dose-only effect; inactive means flat fitted curve, though single readings scatter. These entries were drawn from the full list. A call without a number means that no potency is given here.
Potency means the concentration at half of the fitted maximal effect.

This test can be described thus: qHTS for Inhibitors of human tyrosyl-DNA phosphodiesterase 1 (TDP1): qHTS in cells in absence of CPT. Further: nearly all actives have a fitted effect of over 55% in size. Particulars: DT40 Tdp1-/- hTDP1 cells, no CPT, ATP luminescence, 48 h; activity change, negative = growth inhibition: at 46.2 µM (top of the series). In a few lines: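 Chicken DT40 Tdp1-/- cells complemented with human TDP1, screened without camptothecin (DMSO vehicle only), 400 cells/well. Compounds pin-transferred, cells incubated at 37 °C for at least 48 hr. Growth read as ATP-dependent luminescence (CellTiter-Glo, 30 min at RT).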
In the case of `CCOCCCN(C)C1CCN(C(=O)c2oc3ccccc3c2NC(=O)Cc2cccc([N+](=O)[O-])c2)CC1`, the Potency entry is “inactive”.

Regarding `Cc1ccccc1NC(=O)Cc1nc(COC(=O)c2cccnc2Cl)cs1`, the Potency result is “inactive”. For `COc1ccccc1NC(=O)[C@H](COCc1ccccc1)NC(=O)OC(C)(C)C` the value was 18.4 µM (active); for `O=C(C1CCCN(S(=O)(=O)c2cccc3nonc23)C1)N1CCN(c2ccccc2F)CC1` (stereo unspecified), 18.4 µM (active); for `O=C(O)C1CCCN(CCC=C(c2ccccc2)c2ccccc2)C1` (stereo unspecified), “inactive”. For `CC1CCCCC1NCC(=O)Nc1ccccc1C(=O)Nc1ccccc1` (stereo unspecified) the value was 14.6 µM (active).

For the molecule `O=C(/C=C/[C@H]1O[C@@H](n2ccc(=O)[nH]c2=O)[C@H](O)[C@@H]1O)NCc1ccccn1`, the Potency entry is “inactive”. For `O=C(N/N=C/c1ccc(OCC2COCCO2)cc1)c1ccc(Br)cc1` (stereo unspecified) the value was 18.4 µM (active); for `CCOC(CNC(=O)C1CCN(S(=O)(=O)c2ccc3nc4c(c(C(=O)O)c3c2)CC(C)CC4)CC1)OCC` (stereo unspecified), “inactive”; for `O=C(NCCCn1ccnc1)Nc1ccc(Cl)cc1Cl`, “inactive”.

As to `Cn1cnc(S(=O)(=O)N2C[C@@H](O)COC[C@@H]3O[C@H](CC(=O)NC4CCC4)CC[C@H]32)c1`, the Potency result is “inactive”. For `Cc1noc(NS(=O)(=O)c2ccc(NC(=O)C34CCC(CC3)C4)cc2)c1C` the value was “inactive”. In the case of `O=C(COC(=O)c1ccccc1F)Nc1cc(S(=O)(=O)N2CCOCC2)ccc1N1CCCC1` it was “inactive”. In the case of `C/C(O)=C\c1nc(=O)c2c(C)cc(C)nc2n1-c1ccccc1` it was “inactive”; in that of `Cc1cccc(N2CCN(C(=O)COCc3cc(-c4ccc5c(c4)OCO5)on3)CC2)c1C`, “inactive”.

With `C=CCn1nc(-c2ccccc2)c2c(C)onc2c1=O`, the Potency entry is “inactive”. For `N#CC1(NC(=O)COC(=O)CCN=C2NS(=O)(=O)c3ccccc32)CCCCC1` the value was “inactive”; for `O=C(CCNC(=O)c1ccccc1Cl)NCc1ccco1`, “inactive”.

For `O=C(O)c1cscn1`, the Potency entry was “inactive”. For `COCCCNC(=S)N(Cc1ccccc1)Cc1ccc(F)cc1` the value was “inactive”; for `COc1ccc(C(C)=O)cc1COC(=O)Cn1cnc2ccccc2c1=O`, “inactive”; for `COc1ccc(C2C(C#N)=C(N)N(c3ncn[nH]3)C3=C2C(=O)CCC3)cc1` (stereo unspecified), “inactive”. `CC(=NC1CCN(Cc2ccccc2)CC1)c1c(O)[nH]c(=O)[nH]c1=O`: the Potency result was “inactive”. As for `Cc1ccc(C(=O)N2CCN(C(=O)N3CCOCC3)CC2)cc1`, the Potency result is “inactive”. On to `CCSc1nc2sc3c(c2c(=O)n1-c1ccc(C)cc1)CCN(C)C3`, for which the Potency is 7.31 µM (active). `COc1ccccc1Oc1nc(-c2cccnc2)nc2ccccc12`: the Potency was 20.6 µM (active).

Take `O=C(C1=C(O)C(=O)N(c2ncccn2)C1c1cccs1)c1ccco1` (stereo unspecified): the Potency entry was “inactive”. In the case of `CN(Cc1cccc2ncccc12)C(=O)CC1C(=O)NCCN1Cc1ccc(F)cc1` (stereo unspecified), the Potency result was “inactive”. For `CC(=O)c1ccc(NC(=O)C2CCN(S(=O)(=O)c3c(C)noc3/C=C/c3ccc(C)cc3)CC2)cc1` the value was “inactive”.

Turning to `CCCCCn1c(=O)[nH]c2cc(C(=O)NCCCN3CCCCC3C)ccc2c1=O` (stereo unspecified), the Potency result was “inactive”. In the case of `O=C(CCS(=O)(=O)c1cccc2nsnc12)N1CCN(c2ccccc2F)CC1` it was “inactive”.
